The target in assay [1] is rat Glutamate, AMPA Site (AMPA), Gria1 (gene 50592) (UniProt P19490). Kind of assay: NVS_LGIC_rAMPA: NovaScreen (NVS) Ligand-Gated Ion Channel Assay for rat Glutamate, AMPA Site (AMPA) (AID 2283324). Summed up:
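Rat forebrain membranes; radioligand binding read 1 h after dosing by filtration and scintillation counting. Duplicate single-point screen at 25 uM, then concentration-response to 50 uM for threshold hits (e.g. 30% inhibition); loss of signal vs DMSO.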

The target of assay [2] is rat Glutamate, MK-801 Agonist Site (GluNMDA_MK801), Grin1 (gene 24408) (UniProt P35439). Kind of assay: NVS_LGIC_rGluNMDA_MK801_Agonist: NovaScreen (NVS) Ligand-Gated Ion Channel Assay for rat Glutamate, MK-801 Agonist Site (GluNMDA_MK801) (AID 2283340). The procedure:
NVS_LGIC_rGluNMDA_MK801_Agonist is a biochemical, single-readout assay that uses extracted gene-proteins from Rat forebrain membranes in a tissue-based cell-free assay. Measurements were taken 1.5 hours after chemical dosing in a 48-well plate.NVS_LGIC_rGluNMDA_MK801_Agonist is one of one assay component(s) measured or calculated from the NVS_LGIC_rGluNMDA_MK801_Agonist assay. It is designed to make measurements of radioligand binding, a form of binding reporter, as detected with scintillation counting signals by Filter-based radiodetection technology.Data from the assay component NVS_LGIC_rGluNMDA_MK801_Agonist was analyzed into 1 assay endpoint. This assay endpoint, NVS_LGIC_rGluNMDA_MK801_Agonist, was analyzed in the positive analysis fitting direction relative to DMSO as the negative control and baseline of activity. Using a type of binding reporter, gain-of-signal activity can be used to understand changes in the binding as they relate to the gene Grin1. Furthermore, this assay endpoint can be referred to as a primary readout, because the performed assay has only produced 1 assay endpoint. To generalize the intended target to other relatable targets, this assay endpoint is annotated to the ion channel intended target family, where the subfamily is ligand-gated ion channel. […]

The target in assay [3] is rat Glutamate, NMDA Agonist Site (GluNMDA), Grin1 (gene 24408) (UniProt P35439). Kind of assay: NVS_LGIC_rGluNMDA_Agonist: NovaScreen (NVS) Ligand-Gated Ion Channel Assay for rat Glutamate, NMDA Agonist Site (GluNMDA) (AID 2283327). Summed up:
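Rat forebrain membranes, radioligand binding in the agonist-site protocol; 1 h after dosing; filter-based scintillation counting. Single-concentration duplicate screen at 25 uM, then concentration-response up to 50 uM for actives; gain-of-signal vs DMSO.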

Assay [4] concerns the target rat Oxytocin Receptor (OXT), Oxtr (gene 25342) (UniProt P70536). Nature of the assay: NVS_GPCR_rOXT: NovaScreen (NVS) G Protein-Coupled Receptor Assay for rat Oxytocin Receptor (OXT) (AID 2283330). On the procedure: NVS_GPCR_rOXT is a biochemical, single-readout assay that uses extracted gene-proteins from Rat uterine membranes in a tissue-based cell-free assay. Measurements were taken 1 hour after chemical dosing in a 48-well plate.NVS_GPCR_rOXT is one of one assay component(s) measured or calculated from the NVS_GPCR_rOXT assay. It is designed to make measurements of radioligand binding, a form of binding reporter, as detected with scintillation counting signals by Filter-based radiodetection technology.Data from the assay component NVS_GPCR_rOXT was analyzed into 1 assay endpoint. This assay endpoint, NVS_GPCR_rOXT, was analyzed in the positive analysis fitting direction relative to DMSO as the negative control and baseline of activity. […] Furthermore, this assay endpoint can be referred to as a primary readout, because the performed assay has only produced 1 assay endpoint. […]
Binding assays used specific radioligands (tritiated, iodinated) with non-radioactive competitive displacement ligands in agonist or antagonist protocols (as indicated) and various reference compounds and inhibitors to titrate specific binding to receptors and transporters. Most enzyme assays (CYPs, kinases, phosphatases, proteases, HDACs) used recombinant protein and specific substrates (fluorescence mostly, some colorimetric and radioactive) and inhibitors, followed by a biochemical separation of substrate and product. […]

Assay [5] in a line: NVS_IC_rCaBTZCHL: NovaScreen (NVS) Ion Channel Assay for Calcium Channel, Type L, Benzothiazepine Site (CaBTZCHL) (AID 2283337). Summed up:
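Radioligand displacement at the benzothiazepine site using rat cortical membranes; bound label measured by filtration and scintillation counting 1.5 h after dosing. Single-point 25 uM in duplicate, then concentration series; DMSO baseline.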

Assay [6] addresses bovine Gamma-Aminobutyric Acid Type A Receptor Agonist (GABAR Agonist), GABRA1 (gene 780973) (UniProt P08219). Nature of the assay: NVS_LGIC_bGABAR_Agonist: NovaScreen (NVS) Ligand-Gated Ion Channel Assay for bovine Gamma-Aminobutyric Acid Type A Receptor Agonist (GABAR Agonist) (AID 2283338). The procedure:
NVS_LGIC_bGABAR_Agonist is a biochemical, single-readout assay that uses extracted gene-proteins from Bovine cerebellar membranes in a tissue-based cell-free assay. Measurements were taken 1 hour after chemical dosing in a 48-well plate.NVS_LGIC_bGABAR_Agonist is one of one assay component(s) measured or calculated from the NVS_LGIC_bGABAR_Agonist assay. It is designed to make measurements of radioligand binding, a form of binding reporter, as detected with scintillation counting signals by Filter-based radiodetection technology.Data from the assay component NVS_LGIC_bGABAR_Agonist was analyzed into 1 assay endpoint. This assay endpoint, NVS_LGIC_bGABAR_Agonist, was analyzed in the positive analysis fitting direction relative to DMSO as the negative control and baseline of activity. Using a type of binding reporter, gain-of-signal activity can be used to understand changes in the binding as they relate to the gene GABRA1. Furthermore, this assay endpoint can be referred to as a primary readout, because the performed assay has only produced 1 assay endpoint. To generalize the intended target to other relatable targets, this assay endpoint is annotated to the ion channel intended target family, where the subfamily is ligand-gated ion channel.
Binding assays used specific radioligands (tritiated, iodinated) with non-radioactive competitive displacement ligands in agonist or antagonist protocols (as indicated) and various reference compounds and inhibitors to titrate specific binding to receptors and transporters. Most enzyme assays (CYPs, kinases, phosphatases, proteases, HDACs) used recombinant protein and specific substrates (fluorescence mostly, some colorimetric and radioactive) and inhibitors, followed by a biochemical separation of substrate and product. All assays for the biochemical HTS were initially run in duplicate at a single concentration (10 uM for CYP450 assays and 25 uM for all others). […] Each assay was run with positive and negative controls, and concurrent controls on every plate. […]

Assay [7] deals with rat Glycine Receptor, Strychnine-sensitive (GlyRStrySens), Glra1 (gene 25674) (UniProt P07727). Nature of the assay: NVS_LGIC_rGlyRStrySens: NovaScreen (NVS) Ligand-Gated Ion Channel Assay for rat Glycine Receptor, Strychnine-sensitive (GlyRStrySens) (AID 2283341). The gist of the method: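 Radioligand displacement on rat spinal cord membranes, 1 hr, filter scintillation read-out. Single-concentration duplicate screen at 25 uM; chemicals meeting threshold (e.g., 30% inhibition) rerun in concentration-response up to 50 uM. Loss of binding fitted versus DMSO.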
Sequence of rat Glycine Receptor, Strychnine-sensitive (GlyRStrySens), Glra1 (gene 25674) (P07727 whole entry, looked up): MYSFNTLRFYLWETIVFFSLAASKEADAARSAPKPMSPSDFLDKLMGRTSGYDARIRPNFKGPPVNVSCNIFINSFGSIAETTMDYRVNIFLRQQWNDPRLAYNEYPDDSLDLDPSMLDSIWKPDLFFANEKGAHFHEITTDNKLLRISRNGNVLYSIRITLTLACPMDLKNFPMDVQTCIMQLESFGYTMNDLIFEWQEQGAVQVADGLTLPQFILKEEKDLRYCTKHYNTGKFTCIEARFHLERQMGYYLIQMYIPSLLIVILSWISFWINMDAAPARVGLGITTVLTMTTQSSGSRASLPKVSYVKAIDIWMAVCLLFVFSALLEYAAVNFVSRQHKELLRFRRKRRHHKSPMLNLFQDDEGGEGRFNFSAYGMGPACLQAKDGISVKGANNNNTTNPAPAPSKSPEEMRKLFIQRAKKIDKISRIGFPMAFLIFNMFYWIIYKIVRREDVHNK

Assay [8] deals with Glutamate receptor ionotropic, kainate 1 (Rattus norvegicus) (UniProt P22756). Kind of assay: NVS_IC_rKAR: NovaScreen (NVS) Ion Channel Assay for rat Kainic Acid Receptors (KAR) (AID 2283334; active means hit-call score of the fitted dose curve at least 0.9, where 1 is the maximum; inactive means score below 0.9). The gist of the method:
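Radioligand displacement binding using rat forebrain membranes, 1 h incubation, filter-based scintillation counting. Screened in duplicate at 25 uM, with actives retested in concentration-response up to 50 uM; fitted against DMSO.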

Assay [9] deals with Small conductance calcium-activated potassium channel protein 1 (Rattus norvegicus) (UniProt P70606). Nature of the assay: NVS_IC_rKCaCh: NovaScreen (NVS) Ion Channel Assay for rat Potassium Channel, Ca2+ Act., VI (KCaCh) (AID 2283336). The gist of the method:
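Radioligand binding to rat forebrain membranes, cell-free, read 1 hour after dosing by filter-based scintillation counting. Compounds first run in duplicate at 25 uM, actives then in concentration series; loss of signal vs DMSO indicates displacement.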

Assay [10] addresses chimpanzee Androgen Receptor (AR), AR (gene 747460) (UniProt O97775). Nature of the assay: NVS_NR_cAR: NovaScreen (NVS) Nuclear Receptor Binding Assay for chimpanzee Androgen Receptor (AR) (AID 2283346).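 Further: radioligand displacement from AR measured by scintillation counting in a cell-free assay; a loss of bound radioligand signal versus DMSO counts as binding.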 Summed up:
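Radioligand binding to chimpanzee AR expressed in Sf9/Sf21 cells, cell-free, measured 72 h after dosing by lysate-based scintillation counting. Loss of signal vs DMSO; initial duplicate screen at 25 uM, actives retested in concentration series.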

Where “and” joins values, the source holds several entries; their conditions need not be identical. Equal entries are not always repeated. Results filed as inconclusive are left out. Calls of active or inactive are those of the source. How the source made its calls, unless noted: active means hit-call score of the fitted dose curve at least 0.9, where 1 is the maximum; inconclusive means response in the unintended direction; inactive means score below 0.9.

Sequence of bovine Gamma-Aminobutyric Acid Type A Receptor Agonist (GABAR Agonist), GABRA1 (gene 780973) (P08219 whole entry, looked up): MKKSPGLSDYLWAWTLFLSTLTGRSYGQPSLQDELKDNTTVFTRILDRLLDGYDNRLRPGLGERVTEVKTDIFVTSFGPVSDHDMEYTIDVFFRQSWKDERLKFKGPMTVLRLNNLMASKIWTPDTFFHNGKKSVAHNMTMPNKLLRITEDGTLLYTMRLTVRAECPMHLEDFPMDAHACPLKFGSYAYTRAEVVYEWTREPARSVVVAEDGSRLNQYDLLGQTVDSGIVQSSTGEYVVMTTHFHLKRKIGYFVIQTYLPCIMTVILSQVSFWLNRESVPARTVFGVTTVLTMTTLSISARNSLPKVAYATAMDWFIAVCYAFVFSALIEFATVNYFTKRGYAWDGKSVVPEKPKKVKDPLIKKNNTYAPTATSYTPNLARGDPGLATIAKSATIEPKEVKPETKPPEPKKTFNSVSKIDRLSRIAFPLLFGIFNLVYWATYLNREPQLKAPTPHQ
Sequence of rat Glutamate, AMPA Site (AMPA), Gria1 (gene 50592) (P19490 whole entry, looked up): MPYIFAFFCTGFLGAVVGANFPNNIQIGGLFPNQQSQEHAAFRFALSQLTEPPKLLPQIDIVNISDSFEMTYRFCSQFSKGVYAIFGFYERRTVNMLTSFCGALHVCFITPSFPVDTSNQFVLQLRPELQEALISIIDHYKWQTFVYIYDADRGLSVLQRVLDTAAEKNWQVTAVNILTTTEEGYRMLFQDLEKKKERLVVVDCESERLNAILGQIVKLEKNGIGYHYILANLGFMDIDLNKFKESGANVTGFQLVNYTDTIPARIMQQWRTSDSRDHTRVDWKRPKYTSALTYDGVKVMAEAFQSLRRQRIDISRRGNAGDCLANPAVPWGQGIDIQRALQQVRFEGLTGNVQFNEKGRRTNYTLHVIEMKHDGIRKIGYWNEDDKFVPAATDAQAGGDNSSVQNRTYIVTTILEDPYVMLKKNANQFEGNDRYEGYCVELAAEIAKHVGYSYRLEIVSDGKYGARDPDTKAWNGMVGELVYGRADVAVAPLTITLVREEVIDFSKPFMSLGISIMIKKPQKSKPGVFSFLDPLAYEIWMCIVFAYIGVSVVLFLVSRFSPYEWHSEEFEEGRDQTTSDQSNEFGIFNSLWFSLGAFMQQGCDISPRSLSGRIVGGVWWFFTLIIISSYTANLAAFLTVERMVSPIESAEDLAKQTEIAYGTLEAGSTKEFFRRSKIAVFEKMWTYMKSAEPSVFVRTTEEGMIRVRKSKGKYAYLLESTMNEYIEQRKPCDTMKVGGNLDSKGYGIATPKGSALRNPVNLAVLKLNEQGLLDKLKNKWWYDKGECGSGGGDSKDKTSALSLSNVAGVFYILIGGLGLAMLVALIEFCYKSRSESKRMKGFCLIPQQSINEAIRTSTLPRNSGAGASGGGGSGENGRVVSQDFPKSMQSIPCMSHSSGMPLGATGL
Sequence of Glutamate receptor ionotropic, kainate 1 (Rattus norvegicus) (P22756 whole entry, looked up): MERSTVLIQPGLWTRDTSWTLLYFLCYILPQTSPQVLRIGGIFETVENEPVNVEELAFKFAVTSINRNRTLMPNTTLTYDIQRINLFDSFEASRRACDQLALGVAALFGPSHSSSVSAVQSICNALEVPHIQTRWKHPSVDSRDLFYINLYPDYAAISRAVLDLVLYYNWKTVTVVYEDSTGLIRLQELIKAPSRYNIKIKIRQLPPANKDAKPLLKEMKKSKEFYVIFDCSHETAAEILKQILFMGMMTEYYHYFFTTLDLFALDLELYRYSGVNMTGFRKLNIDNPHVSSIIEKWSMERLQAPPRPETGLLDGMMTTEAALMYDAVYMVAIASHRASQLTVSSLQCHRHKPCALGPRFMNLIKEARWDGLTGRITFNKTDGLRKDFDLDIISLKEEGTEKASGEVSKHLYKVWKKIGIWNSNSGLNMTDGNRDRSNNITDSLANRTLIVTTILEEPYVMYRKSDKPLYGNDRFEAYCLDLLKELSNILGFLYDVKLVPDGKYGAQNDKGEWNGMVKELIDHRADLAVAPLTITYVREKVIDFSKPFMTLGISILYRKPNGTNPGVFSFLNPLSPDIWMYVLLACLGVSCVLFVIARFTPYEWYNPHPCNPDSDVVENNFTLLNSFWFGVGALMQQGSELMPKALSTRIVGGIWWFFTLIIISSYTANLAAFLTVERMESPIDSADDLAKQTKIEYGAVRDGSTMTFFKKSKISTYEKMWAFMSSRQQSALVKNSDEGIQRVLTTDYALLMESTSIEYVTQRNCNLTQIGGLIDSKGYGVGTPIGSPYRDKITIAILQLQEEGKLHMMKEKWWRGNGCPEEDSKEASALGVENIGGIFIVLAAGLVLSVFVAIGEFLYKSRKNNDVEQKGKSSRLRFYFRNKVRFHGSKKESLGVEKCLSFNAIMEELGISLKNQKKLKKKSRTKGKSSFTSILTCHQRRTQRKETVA
Sequence of chimpanzee Androgen Receptor (AR), AR (gene 747460) (O97775 whole entry, looked up): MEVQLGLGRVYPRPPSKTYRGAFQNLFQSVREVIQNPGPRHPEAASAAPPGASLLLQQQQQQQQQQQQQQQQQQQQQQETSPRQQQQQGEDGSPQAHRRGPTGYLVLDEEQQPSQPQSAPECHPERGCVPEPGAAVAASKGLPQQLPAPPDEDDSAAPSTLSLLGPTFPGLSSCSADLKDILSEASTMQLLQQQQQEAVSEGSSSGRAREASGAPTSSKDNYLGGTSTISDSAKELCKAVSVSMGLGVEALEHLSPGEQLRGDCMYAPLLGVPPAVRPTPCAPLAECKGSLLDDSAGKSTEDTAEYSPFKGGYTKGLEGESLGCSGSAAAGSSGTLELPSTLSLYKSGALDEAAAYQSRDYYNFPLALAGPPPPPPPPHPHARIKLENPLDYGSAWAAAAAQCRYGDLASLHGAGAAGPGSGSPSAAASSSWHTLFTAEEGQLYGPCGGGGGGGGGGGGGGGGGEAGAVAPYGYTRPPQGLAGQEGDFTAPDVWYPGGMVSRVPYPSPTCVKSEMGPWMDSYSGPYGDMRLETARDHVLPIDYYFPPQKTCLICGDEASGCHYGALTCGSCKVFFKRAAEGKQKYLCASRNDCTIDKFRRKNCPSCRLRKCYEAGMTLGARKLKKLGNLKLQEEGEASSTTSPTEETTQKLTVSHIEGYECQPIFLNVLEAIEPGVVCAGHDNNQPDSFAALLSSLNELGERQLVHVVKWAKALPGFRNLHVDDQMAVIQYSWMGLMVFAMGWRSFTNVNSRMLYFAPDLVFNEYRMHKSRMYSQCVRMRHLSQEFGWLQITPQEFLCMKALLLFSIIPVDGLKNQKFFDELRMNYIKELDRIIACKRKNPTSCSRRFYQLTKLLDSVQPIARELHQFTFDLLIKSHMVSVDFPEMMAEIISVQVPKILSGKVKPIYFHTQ
Sequence of Small conductance calcium-activated potassium channel protein 1 (Rattus norvegicus) (P70606 whole entry, looked up): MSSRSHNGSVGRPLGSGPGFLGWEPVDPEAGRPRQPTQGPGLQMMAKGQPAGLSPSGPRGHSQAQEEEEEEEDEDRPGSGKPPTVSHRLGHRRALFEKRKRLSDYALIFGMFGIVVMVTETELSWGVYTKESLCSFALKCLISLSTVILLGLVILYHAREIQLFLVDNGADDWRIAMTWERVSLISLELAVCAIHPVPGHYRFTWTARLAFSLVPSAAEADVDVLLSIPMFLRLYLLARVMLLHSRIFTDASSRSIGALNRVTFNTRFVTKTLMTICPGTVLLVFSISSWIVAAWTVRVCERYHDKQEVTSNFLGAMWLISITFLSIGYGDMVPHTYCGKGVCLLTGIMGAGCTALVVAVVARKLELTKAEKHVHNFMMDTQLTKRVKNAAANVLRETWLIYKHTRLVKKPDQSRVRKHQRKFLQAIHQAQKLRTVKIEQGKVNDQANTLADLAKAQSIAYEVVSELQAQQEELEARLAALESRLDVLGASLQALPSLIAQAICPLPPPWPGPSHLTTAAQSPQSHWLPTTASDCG
Sequence of rat Oxytocin Receptor (OXT), Oxtr (gene 25342) (P70536 whole entry, looked up): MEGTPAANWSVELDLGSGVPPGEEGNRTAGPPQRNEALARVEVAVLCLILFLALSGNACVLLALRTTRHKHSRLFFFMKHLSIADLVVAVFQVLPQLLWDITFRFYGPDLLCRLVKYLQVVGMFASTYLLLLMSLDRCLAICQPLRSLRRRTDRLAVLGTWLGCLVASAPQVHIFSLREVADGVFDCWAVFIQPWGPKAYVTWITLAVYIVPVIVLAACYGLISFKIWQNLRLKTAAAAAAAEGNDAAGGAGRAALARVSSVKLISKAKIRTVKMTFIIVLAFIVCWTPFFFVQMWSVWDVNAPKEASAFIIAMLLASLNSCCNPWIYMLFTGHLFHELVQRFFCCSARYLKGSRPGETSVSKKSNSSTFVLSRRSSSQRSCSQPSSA

As for `CNC(=S)S`, the outcome in assay [1] and in assay [2] was inactive.
Regarding `COc1ccc(C(c2ccc(OC)cc2)C(Cl)(Cl)Cl)cc1`, the result in assay [1] was inactive.
As to `COc1nc(C)nc(NC(=O)NS(=O)(=O)c2ccccc2CCC(F)(F)F)n1`, the call in [3] was inactive.
On the same count and under the same terms, the result for `CCCCC(CC)COC(=O)c1ccccc1C(=O)OCC(CC)CCCC` (configuration not stated) reads “inactive”.
Take `C=CC1(C)OC(=O)N(c2cc(Cl)cc(Cl)c2)C1=O` (configuration not stated): in assay [4], the call was inactive.
Regarding `OC(c1ccc(Cl)cc1)(c1cncnc1)c1ccccc1Cl` (configuration not stated), the outcome in [5] was inactive.
Consider `CCCCOC(=O)c1ccccc1C(=O)OCCCC`, for which the outcome in assay [6] was inactive.
As to `O=C(Nc1ccccc1)Nc1ccnc(Cl)c1`, the molecule was classed as inactive in assay [7].
On to `CO/C=C(/C(=O)OC)c1ccccc1Oc1cc(Oc2ccccc2C#N)ncn1`, for which the call in [8] and in assay [2] was inactive. In addition, the AC50 in [5] was 6.63 µM (active) and 15.4 µM (active).
`COc1cnc(OC)n2nc(NS(=O)(=O)c3c(OCC(F)F)cccc3C(F)(F)F)nc12`: the outcome in assay [8] was inactive.
For the molecule `CON(C)C(=O)Nc1ccc(Cl)c(Cl)c1`, in assay [9], the result was inactive. Also, the AC50 in [10] is 15.3 µM (active).
Regarding `CCNc1nc(Cl)nc(NC(C)C)n1`, the result in assay [6] was inactive.
With `CCCCNC(=O)OCC#CI`, in assay [6], the result was inactive.

The values above are taken from PubChem BioAssay (EPA / NIEHS).
